# Compound activity deposited in PubChem by several laboratories.
# Compounds with a hit are over-represented: about 1.3% of the library has one in this group of screens.
# TNAP act DEA: activates human TNAP at intermediate phosphate acceptor concentration | purified TNAP, CDP-star luminescence, 100 mM DEA, 30 min; active compounds read high; scale: 0 levamisole-inhibited, 1 vehicle-only enzyme | P05186 | activation factor at 20 µM | 64,000 tested, under 10 active;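 active means activation factor of at least 2 at 20 µM, relative to controls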
# Target sequence (P05186 whole entry, looked up): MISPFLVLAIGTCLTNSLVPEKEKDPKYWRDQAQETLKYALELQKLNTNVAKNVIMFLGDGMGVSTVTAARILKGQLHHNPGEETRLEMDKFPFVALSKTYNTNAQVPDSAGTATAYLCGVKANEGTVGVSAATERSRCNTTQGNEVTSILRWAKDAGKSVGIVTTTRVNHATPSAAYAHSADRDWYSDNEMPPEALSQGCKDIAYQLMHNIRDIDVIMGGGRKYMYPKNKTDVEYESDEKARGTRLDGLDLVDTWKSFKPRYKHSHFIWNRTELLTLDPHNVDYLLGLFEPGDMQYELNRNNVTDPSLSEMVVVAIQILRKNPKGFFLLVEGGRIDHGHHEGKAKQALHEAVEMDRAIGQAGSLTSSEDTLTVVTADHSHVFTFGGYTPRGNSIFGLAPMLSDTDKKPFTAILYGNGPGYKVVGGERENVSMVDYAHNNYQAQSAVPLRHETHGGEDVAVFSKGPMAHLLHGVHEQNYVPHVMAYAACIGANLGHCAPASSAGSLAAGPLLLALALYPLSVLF
# HePTP inh: blocks human HePTP tyrosine phosphatase; P35236; hit rate 0.64% among 110,000; recombinant HePTP phosphatase activity, OD absorbance; inhibition, % at 20 µM; in the data active means inhibition above about 50%;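 further: plate controls were vehicle for no effect and reference inhibitor for full effect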
# Ecoli WT expand: growth inhibitors of E. coli BW25113 wild type | OD600 absorbance | growth inhibition, % at 100 µM | hit rate 0.15% among 98,000 | AID 710;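 active means growth inhibition above about 50% at one test dose, limit read from the data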;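 further: growth measured after 20 h incubation at 37 °C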
# PLAP act: human PLAP activation. purified PLAP enzyme, luminescent substrate read-out; active compounds read high. hit rate 1.2% among 96,000. activation fold at 20 µM; in the data active means activation fold above about 2
# Active calls of the source: *; . = not tested or not shown.
SMILES,TNAP act DEA,HePTP inh,Ecoli WT expand,PLAP act
O=C(NC(=S)Nc1cccnc1)c1ccco1,.,3,.,.
CCOC(=O)c1c(C)sc(Sc2ccc(Cl)cc2[N+](=O)[O-])c1OC,.,102*,-3,0.9
Cc1ccc(SCC(=O)Nc2cc(C)on2)cc1,.,.,1,0.8
CC(=O)NC1=NC(=O)/C(=C/c2cc(C)n(-c3ccc(C(=O)O)cc3)c2C)S1,.,61*,.,.
CCCCc1ccc(NC(=O)CSCc2cc(=O)[nH][nH]2)cc1,.,.,-6,2.3*
CC(C)C1C(C#N)=C(N)SC(N)=C1C#N,1,6,-1,1
Oc1ccc2ccccc2c1C=Nc1cc(C(F)(F)F)ccc1N1CCCC1,.,.,-13,1
COc1ccccc1NC(=S)NNC(=O)c1nn(C)c(C)c1Cl,.,.,-5,2.1*
COc1cc(NC(=O)c2ccc(C(C)(C)C)cc2)c(OC)cc1NC(C)=O,.,-1,.,.
O=C(c1ccc(Br)o1)N1CCN(c2ccc([N+](=O)[O-])cc2)CC1,.,103*,.,.
O=c1c(-c2ccccc2)c(O)nc2ccccn12,0.9,9,-3,0.8
CC1C(c2ccccc2)N(C)C(c2ccccc2)CC1(O)c1ccccc1 (configuration not stated),.,.,0,0.6
O=C(Nc1ccc2nn(-c3ccc(F)cc3)nc2c1)c1cccc(Br)c1,.,57*,.,.
CCOc1ccc2nc(SCc3ccccn3)sc2c1,.,79*,.,.
CC1C(=O)C(C)C(c2cccs2)NC1c1cccs1 (configuration not stated),0.9,-11,6,0.8
CC(C)Sc1nc(N2CCOCC2)c2c(c1C#N)CC(C)(C)SC2,0.9,7,-23,0.9
COc1cc(Br)c(/C=C2\C(=O)N(c3cccc(C(=O)O)c3)N=C2C)cc1OC,.,77*,.,.
CCCCOC(=O)c1ccc(NC(=O)c2cccc(OC)c2)cc1,.,0,.,.
CCn1c2ccccc2c2cc(NC(=O)Cc3cccs3)ccc21,.,7,.,.
O=C(Nc1ccc(-c2nc3ccccc3[nH]2)cc1)c1ccc2c(c1)OCO2,.,.,-7,1
OCCOCCNc1ncnc2sc(-c3ccccc3)cc12,.,.,4,2.2*
Cc1cc(C)c2c(c1)=C(c1sc(=S)[nH]c1O)C(=O)N=2,.,3,.,.
CC1=NN(c2ccccc2)C(=O)C1C=C1C(=O)NC(=O)NC1=O (configuration not stated),.,-3,.,.
O=C(CSc1ncn[nH]1)Nc1ccc(Br)cc1,.,9,.,.
CCOC(=O)CSc1nc2sc3c(c2c(=O)[nH]1)CC(C)(CC)OC3 (configuration not stated),.,.,2,1.2
SMILES,TNAP act DEA,HePTP inh,Ecoli WT expand,PLAP act
CCCCNc1nc2ccccc2[nH]1,.,.,19,2.7*
O=C(Nc1ccc2oc(-c3ccc(Cl)c(Cl)c3)nc2c1)c1ncn[nH]1,.,.,-2,2.6*
O=C(O)c1ccc(NC(=O)c2cc(NC(=O)c3ccc(C(=O)O)cc3)cc(C(=O)Nc3ccc([N+](=O)[O-])cc3)c2)cc1,.,101*,.,.
COc1cccc(/C=N/NC(=O)CSc2nnc(C)n2-c2ccccc2)c1O,.,.,19,2.1*
CCCCOc1ccc(N2C(=O)CC(NCCc3ccc(S(N)(=O)=O)cc3)C2=O)cc1 (configuration not stated),.,.,-1,2.1*
COc1ccc(OC)c(/C=C2\C(=O)N(c3ccc(S(N)(=O)=O)cc3)N=C2C)c1,.,68*,.,.
O=c1oc2cc(O)c([N+](=O)[O-])cc2cc1-c1csc(-c2cc3ccccc3oc2=O)n1,.,84*,.,.
COc1cccc(OC)c1C(=O)NNC(=O)c1cccc(COc2ccc3c(c2)CCC3)c1,.,.,-6,2*
CC1CCN(c2nc(-c3ccco3)c3c(c2C#N)CC(C)(C)OC3)CC1,1,-7,2,1.5
O=C(Nc1cccnc1)C1CC2CCC1C2 (configuration not stated),.,8,.,.
Cc1ccc2nsnc2c1NC(=O)c1cc(Br)ccc1Cl,.,5,.,.
O=C(/C=C/c1ccco1)Nc1ccc(Cl)cc1C(=O)O,.,102*,.,.
CCn1cc(C(=O)NCc2ccc3c(c2)OCO3)c(=O)c2cc(F)c(N3CCN(C)CC3)cc21,1,5,100*,1.6
C=C(C)CN1CCN(c2c(CCC#N)c(C)c(C#N)c3nc4ccccc4n23)CC1,1,8,-3,1
N=c1n(CCN2CCCCC2)c2ccccc2n1CC(O)c1ccc(Cl)c(Cl)c1 (configuration not stated),.,.,98*,2.1*
COc1ccccc1NC(=S)NNC(=O)c1ccc(O)cc1,.,.,1,2.4*
Cc1cccc(C(=O)N2CCN(c3ccc(C(F)(F)F)cn3)CC2)c1C,.,.,8,2.1*
O=C(NC1CCN(Cc2ccccc2)CC1)C1CCCN(S(=O)(=O)c2cccc3nonc23)C1 (configuration not stated),0.9,-17,4,1.8
CC(C)N(C)C1CCN(C(=O)Nc2ccc(Cl)cc2)CC1,0.9,8,2,1
O=C(CCN1C(=O)/C(=C\c2cccs2)SC1=S)Nc1cccc(C(=O)O)c1,.,93*,.,.
O=c1c2cc(N3CCOCC3)ccc2[nH]c(=S)n1CCCN1CCCCCC1,0.9,1,2,1.7
CCCOC(=O)c1ccc(NC(=O)COc2ccc(OC)cc2)cc1,.,-15,.,.
CCOC(=O)C1C2C=CC3(CN(Cc4cccs4)C(=O)C13)O2 (configuration not stated),0.9,9,3,0.8
O=C(NC(CSCc1ccccc1)C(=O)N/N=C/c1ccc(O)cc1O)c1ccc([N+](=O)[O-])cc1 (configuration not stated),.,.,12,2.7*
Cn1cnnc1SCC(=O)N1N=C2/C(=C/c3ccco3)CCCC2C1c1ccco1 (configuration not stated),.,.,1,1.3
SMILES,TNAP act DEA,HePTP inh,Ecoli WT expand,PLAP act
OCCN1CCOCCN(CCO)CCOCC1,1,-8,-5,2*
CCOc1cc(N2CCOCC2)c(OCC)cc1N,.,68*,.,.
CCOc1ccc(N(CC(=O)NCc2ccc(Cl)cc2)S(=O)(=O)c2ccc(Br)cc2)cc1,.,103*,.,.
O=C(CSc1nc(C2CCCCC2)n(-c2ccccc2)n1)NCCN1C(=O)CSC1=O,0.9,9,8,2*
COc1ccc(OCC(=O)NNC(=O)c2ccccc2C)cc1,.,3,.,.
CCC1CCCCN1CCCNC(=O)c1cn(CC(C)C)c(=O)c2cc(OC)c(OC)cc12 (configuration not stated),1,6,7,2*
CCOC(=O)c1c(NC(=O)c2c(-c3c(Cl)cccc3Cl)noc2C)sc2c1CCCC2,.,4,.,.
Cc1cc(C)cc(N(C(=O)c2csnn2)C(C(=O)NC(C)(C)C)c2cccs2)c1 (configuration not stated),.,.,-8,1.3
O=C(CSc1nc(-c2ccccc2)c(-c2ccccc2)[nH]1)NCCN1C(=O)CSC1=O,.,.,0,1.5
Cc1cccc(-c2cc(C(=O)O)c3ccccc3n2)c1,.,0,.,.
CCOC(=O)c1[nH]nc(-c2c(O)cc(C)cc2O)c1-c1csc(C)n1,1,-10,7,2.1*
COc1ccc(-c2n[nH]c(C)c2-c2cc(OC)ccc2O)cc1,.,.,1,2*
COc1ccc(/C=C/C(=O)Nc2cc3nn(-c4ccc(C)cc4)nc3cc2C)cc1,.,3,.,.
Cc1nc2ccc(S(=O)(=O)NC(C(=O)Nc3nc4ccc(Cl)cc4s3)C(C)C)cc2s1 (configuration not stated),.,.,-9,1.8
COc1ccc(CCn2c(C)ccc2C)cc1OC,0.9,-2,-3,.
CC(=O)Oc1ccc(/C=C(/NC(=O)c2ccccc2)C(=O)NCCO)cc1,.,-9,.,.
